A selection: hits, their analogues and other compounds. The true share with any hit is near 1.9%.
MCL1-BIM inh – inhibitors of MCL1 binding to BIM-BH3, primary screen, biochemical, fluorescence polarization | 320,000 tested, 0.68% active | Induced myeloid leukemia cell differentiation protein Mcl-1 (Homo sapiens), Q07820 | inhibition, % at 10.9 µM | GST-MCL1 / FITC-Bim-BH3 fluorescence polarization;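 active = inhibition above the mean inhibition of all tested compounds plus 3 SD, set per campaign, cut at about 40% in these data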;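 also: 0% = DMSO wells and 100% = unlabeled Bim-BH3 peptide control; higher means more loss of mP so more displacement of Bim peptide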
LANA-H2A inh – blockers of LANA interaction with H2A/H2B – biochemical, FP readout, HTS, primary screen; 320,000 tested, 0.6% active; AID 2629, 2010; cell-free LANA-H2A/H2B peptide, fluorescence polarization; inhibition, % (concentration not given with the values); in the data active = inhibition mostly above about 10%, no sharp cut-off; inactive = mostly below about 6.7%
Target sequence (Q9QR71 whole entry, looked up): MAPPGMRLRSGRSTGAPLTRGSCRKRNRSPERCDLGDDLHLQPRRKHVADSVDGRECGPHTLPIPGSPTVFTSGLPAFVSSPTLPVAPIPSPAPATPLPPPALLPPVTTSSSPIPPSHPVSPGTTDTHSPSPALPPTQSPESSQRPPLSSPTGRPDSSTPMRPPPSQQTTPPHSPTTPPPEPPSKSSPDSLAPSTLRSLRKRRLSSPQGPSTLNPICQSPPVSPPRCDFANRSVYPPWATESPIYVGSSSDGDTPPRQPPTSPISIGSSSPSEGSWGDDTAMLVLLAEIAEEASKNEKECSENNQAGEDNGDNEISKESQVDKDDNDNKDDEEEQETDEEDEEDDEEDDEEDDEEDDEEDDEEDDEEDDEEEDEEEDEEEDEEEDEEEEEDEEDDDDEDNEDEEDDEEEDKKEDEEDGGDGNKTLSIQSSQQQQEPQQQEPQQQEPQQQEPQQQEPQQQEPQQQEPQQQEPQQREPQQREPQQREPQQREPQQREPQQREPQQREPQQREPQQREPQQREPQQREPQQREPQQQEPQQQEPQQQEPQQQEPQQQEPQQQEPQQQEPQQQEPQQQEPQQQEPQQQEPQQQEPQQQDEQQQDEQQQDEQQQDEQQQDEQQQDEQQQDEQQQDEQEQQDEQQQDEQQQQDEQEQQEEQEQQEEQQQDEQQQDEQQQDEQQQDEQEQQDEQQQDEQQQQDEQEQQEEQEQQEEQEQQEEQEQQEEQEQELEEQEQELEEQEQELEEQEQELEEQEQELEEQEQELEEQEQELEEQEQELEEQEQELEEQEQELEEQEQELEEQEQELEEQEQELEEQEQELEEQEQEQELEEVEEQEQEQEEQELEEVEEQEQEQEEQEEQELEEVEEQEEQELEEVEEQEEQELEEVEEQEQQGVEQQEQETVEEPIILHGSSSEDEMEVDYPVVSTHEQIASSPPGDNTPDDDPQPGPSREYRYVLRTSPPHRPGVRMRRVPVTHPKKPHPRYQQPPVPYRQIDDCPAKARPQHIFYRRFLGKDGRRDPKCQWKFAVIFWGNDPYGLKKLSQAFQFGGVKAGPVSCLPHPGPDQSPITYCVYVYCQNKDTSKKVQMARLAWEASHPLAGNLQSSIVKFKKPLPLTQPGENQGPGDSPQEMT
Yeast superoxide – reduction of superoxide in aged yeast, primary screen, HTS | S. cerevisiae aged cells, superoxide DHE fluorescence; stronger effect = lower value | superoxide response (% of plate mean), % at 10 µM | 330,000 tested, 0.18% active;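 active = superoxide response under a set limit, about three screen SD below normal, cut at about 65% in these data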;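 also: yeast aged for seven days with compound at 30 °C before DHE staining; 100% = average MFI of all compound-treated wells on the plate with controls excluded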
GLD-1 TGE inh – GLD-1/TGE RNA complex disruptors, primary screen, biochemical, fluorescence polarization; Female germline-specific tumor suppressor gld-1 (Caenorhabditis elegans), Q17339; purified GLD-1 + fluorescein TGE RNA; inhibition, % at 5.96 µM; 320,000 tested, 0.44% active;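 active = percent inhibition above a per-plate cutoff, the plate mean of test compounds plus 3 SD, cut at about 30% in these data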;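 also: 0% = DMSO wells with GLD-1 and probe and 100% = wells lacking GLD-1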
Bcl-xL primary – inhibitors of human Bcl-xL, primary screen, biochemical, fluorescence polarization, HTS. GST-Bcl-xL / FITC-Bim BH3 peptide fluorescence polarization. inhibition, % at 10.9 µM. AID 2129, 2009. 320,000 tested, 0.7% active;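 active = inhibition above the mean of all tested compounds plus 3 SD, cutoff set per campaign, cut at about 30% in these data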;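 also: 0% = DMSO wells and 100% = unlabeled Bim-BH3 peptide competitor; inhibitors lower millipolarization by displacing the labeled peptide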
MEX-5 binding – MEX-5 zinc finger RNA-binding disruptors – biochemical, C. elegans, fluorescence polarization, MLPCN library, primary screen; 300,000 tested, 0.38% active; activity score (negative = inhibition of binding), % at 10 µM; MEX-5/FITC-TCR2 RNA binding; stronger effect = lower value; Zinc finger protein mex-5 (Caenorhabditis elegans), Q9XUB2;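 active = inhibition past about -25% in most replicates, and total fluorescence under double the plate's negative control median, limit read from the data; inconclusive = replicates evenly split on the limit, or fluorescence at least double controls; inactive = too little inhibition in most replicates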;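 also: 0% = DMSO and -100% = 5 µM competing unlabeled TCR2 RNA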
Bcl-xL conf – Bcl-xL inhibitors blocking Bim BH3 binding, confirmation, counter-screen for MCL1 inhibitor project, biochemical, fluorescence polarization. shares compounds with MCL1-BIM inh. GST-Bcl-xL / FITC-Bim BH3 peptide FP binding. inhibition, % at 10.9 µM. 1,700 tested, 54% active. AID 2166, 2009;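 active = inhibition above a cutoff equal to the mean inhibition of all tested compounds plus 3 SD, cut at about 30% in these data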;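 also: 0% = DMSO wells and 100% = unlabeled Bim BH3 control peptide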
MCL1 inh confirm – inhibitors of MCL1 binding to BIM-BH3, confirmation, biochemical, fluorescence polarization, triplicate. shares compounds with MCL1-BIM inh. GST-MCL1 / FITC-Bim-BH3 fluorescence polarization. inhibition, % at 10.9 µM. 1,700 tested, 61% active. AID 2168, 2009;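 active = inhibition above the average of all tested compounds plus 3 SD, cut at about 40% in these data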;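 also: 0% = DMSO wells and 100% = unlabeled Bim-BH3 control peptide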
* hit, by the source's call; ? = inconclusive; nt = no result given; + = active, no number.

SMILES | MCL1-BIM inh | LANA-H2A inh | Yeast superoxide | GLD-1 TGE inh | Bcl-xL primary | MEX-5 binding | Bcl-xL conf | MCL1 inh confirm
COC(=O)c1c(=O)n(O)c2ccc(OC)cc2[n+]1[O-] | 197.9* | 54.6* | 93.3 | 146.5* | 168.5* | -30.3* | 138.4* | 178.0*
O=C(CCCN1C(=O)/C(=C/c2ccco2)SC1=S)Nc1ccccc1C(=O)O | 83.3* | 2.9 | 118.0 | -0.9 | 40.0* | -16.5 | 38.7* | 73.4*
O=C(O)c1ccc(S(=O)(=O)Nc2ccc(O)c(Sc3nc4ccccc4s3)c2)cc1 | 42.5* | 8.6 | 77.2 | 6.7 | 26.5 | -4.5 | 29.3 | 59.3*
N#Cc1ccc(Oc2cccc3cccnc23)c([N+](=O)[O-])c1 | 177.4* | -10.6 | 91.1 | 125.4* | 149.7* | -6.1 | 33.0* | 50.8*
CC1CCN(S(=O)(=O)c2ccc(NC(=O)[C@@H]3CCCN3C(=O)c3cccs3)cc2)CC1 | -13.2 | 0.0 | 90.6 | 2.6 | -11.8 | nt | nt | nt
CCc1ccc[n+](-c2nc3ccccc3nc2C(=C=[N-])C#N)c1 | 84.2* | 0.8 | 115.3 | 50.2* | 87.7* | -13.4 | 21.0 | 27.0
Nc1ccc2nc(-c3ccccc3)cnc2c1 | 119.3* | 3.8 | 83.0 | 81.0* | 98.7* | -13.1 | 120.9* | 141.7*
CCc1ccccc1Nc1nc(N)nc(COC(=O)c2c(C)noc2C)n1 | -3.2 | -3.5 | 109.6 | 6.2 | 1.9 | nt | nt | nt
CCC(OCC(O)CN1CCN(CCN2C(=O)c3cccc4cccc(c34)C2=O)CC1)c1ccccc1 (stereo unspecified) | 5.9 | -1.2 | 95.1 | 1.3 | 4.2 | -0.6 | nt | nt
O=C(O)C1=C[C@H](c2coc3ccccc3c2=O)C[C@H](OCCCCO)O1 | 59.4* | 1.4 | nt | 16.1 | 8.9 | -1.6 | 12.9 | 6.7
CC1(C)CC(=O)c2sc(NC(=O)c3ccccc3)nc2C1 | -1.6 | 1.6 | 83.3 | 0.2 | 4.7 | 0.2 | nt | nt
Cc1ccc2[nH]c(=O)c3cc(C(=O)NC(C)C)sc3c2c1 | 166.7* | 3.6 | 96.7 | 154.6* | 137.8* | -0.3 | 20.5 | 19.9
O=C1C(Cl)=C(NC2CCCCC2)C(=O)N1Cc1ccccc1 | -0.9 | 1.9 | 96.5 | 6.1 | 3.3 | 1.2 | nt | nt
O=C(CCc1ccccc1)Oc1ccccc1[N+](=O)[O-] | 73.2* | 3.6 | 103.3 | 2.8 | 6.6 | -0.1 | 2.8 | -0.9
CC(Sc1nc(C2CC2)n(-c2ccccc2)n1)C(=O)c1c(N)n(C)c(=O)n(C)c1=O (stereo unspecified) | -2.1 | 4.3 | 111.2 | -3.6 | 4.2 | -1.4 | nt | nt
CC(C)NC(=O)Nc1ccc2c(c1)C(=O)N([C@H](C)CO)C[C@H](C)[C@@H](CN(C)S(=O)(=O)c1ccc(F)cc1)O2 | nt | -3.4 | 101.8 | 2.8 | nt | nt | nt | nt
CC(=O)C(Sc1nc(NC(C)(C)C)nc(N(C)C)n1)C(C)=O | 193.0* | 2.2 | 94.0 | 1.8 | 7.3 | 0.1 | 6.6 | -1.1
COC(=O)[C@]1(CC(C)C)N[C@H](c2ccc(-c3ccc(F)cc3)c(OC)c2)[C@@H]2C(=O)N(C)C(=O)[C@@H]21 | 12.8 | 0.8 | 104.8 | -3.8 | 8.7 | -2.7 | nt | nt
COc1cc(-c2nnc(SCc3cc(=O)oc4cc(O)c(O)cc34)o2)cc(OC)c1OC | 61.8* | 2.0 | 93.2 | -3.7 | 6.2 | -3.2 | 14.3 | 60.6*
CC(C)C1Nc2ccc(C(=O)O)cc2C2C=CCC21 (stereo unspecified) | 82.2* | 5.6 | 90.5 | 27.8 | 48.5* | -54.5* | 36.5* | 48.2*
NC(=O)c1sc2nc3c(c(-c4ccco4)c2c1N)CCC3 | 27.6 | 0.7 | 98.9 | 2.5 | 18.5 | -1.3 | nt | nt
CC(=NNC(=O)COc1cccc(C)c1)c1cccnc1 | nt | -0.9 | 83.8 | 3.6 | nt | nt | nt | nt
O=C(c1cc(-c2ccco2)nn1-c1cccc(Cl)c1)N1CCCCC1 | 69.6* | 4.3 | 100.7 | -5.6 | 3.1 | 2.0 | 25.7 | 65.3*
Cc1ccc2c(c1)N(C(C)C(=O)NCc1ccccn1)C(=O)CO2 (stereo unspecified) | 19.7 | 1.4 | 92.0 | 10.9 | 16.3 | -3.6 | nt | nt
Cc1ccc(OCC(=O)NCCCNC(=O)COc2ccc(C)cc2)cc1 | nt | nt | nt | nt | nt | -1.7 | nt | nt
SMILES | MCL1-BIM inh | LANA-H2A inh | Yeast superoxide | GLD-1 TGE inh | Bcl-xL primary | MEX-5 binding | Bcl-xL conf | MCL1 inh confirm
COc1ccccc1N1C(=O)c2cccc3c(N(C)CCO)ccc(c23)C1=O | + | 15.0 | 101.2 | 171.5* | 183.0* | 4.0 | 128.4* | 151.8*
CCOC(=O)C(C(C)=O)C(c1ccc(OC)cc1)C(C(C)=O)C(=O)OCC (stereo unspecified) | -6.7 | -5.2 | 107.4 | 8.5 | 7.4 | -0.6 | nt | nt
CC(C)C(=O)Nc1ncc(Cc2ccccc2Cl)s1 | 2.9 | -0.5 | 110.0 | -2.4 | 4.8 | 1.4 | nt | nt
Cc1cc(C)c2cc3c(ccn3C3OC[C@H](O)[C@H](O)[C@H]3O)cc2n1 (stereo partly specified) | 100.4* | 0.6 | 100.2 | 5.2 | 88.3* | -12.6 | 71.5* | 86.2*
O=C(CN1CCSC1=O)N1CCN(S(=O)(=O)c2ccccc2)CC1 | 54.7* | -4.8 | 97.6 | 2.9 | 5.8 | nt | 5.4 | 10.6
NC(=O)c1c(NC(=O)C2CCCO2)sc2c1CCCCC2 (stereo unspecified) | 42.6* | 0.6 | 114.2 | 17.6 | 33.0* | -8.7 | 19.3 | 28.5
COc1ccc(C(CNC(=O)c2ccc(S(=O)(=O)N3CC(C)CC(C)C3)cc2)N(C)C)cc1 (stereo unspecified) | nt | 1.7 | 107.1 | -1.9 | nt | nt | nt | nt
Cc1ccc(Cn2ncc3c(NN)ncnc32)cc1 | nt | 0.0 | 103.9 | nt | nt | -0.4 | nt | nt
CCOc1ccc(NC(=O)COc2ccc(C(=O)NCc3cccc(OC)c3)cc2OC)cc1 | 1.3 | 3.0 | 80.7 | 9.6 | 5.2 | nt | nt | nt
CC(C)CN1C(=O)c2ccc(NC(=O)Cc3ccccc3)cc2C1=O | 8.9 | -10.9 | 107.8 | 5.0 | 6.7 | -0.7 | nt | nt
Cc1cc(C(=O)COC(=O)c2cccc(NS(C)(=O)=O)c2)c(C)n1CC1CCCO1 (stereo unspecified) | nt | 0.3 | 94.0 | 7.4 | nt | nt | nt | nt
O=C1CCCC(O)=C1C(C#Cc1ccccc1)C1=C(O)CCCC1=O | 21.4 | 7.6 | 102.2 | 3.9 | 12.2 | -9.4 | nt | nt

Bioassay records as filed in PubChem BioAssay.
